# According to PubChem BioAssay (EPA / NIEHS):
# “And” between values parts separate entries of the source, which are not always exact repeats. Equal entries are not always repeated. Where a structure was tested more than once in an assay, its records may differ in their call. The source made the active and inactive calls. Rule for the calls: active = hit-call score of the fitted dose curve at least 0.9, where 1 is the maximum; inactive = score below 0.9.
# Assay: ATG_Oct_MLP_CIS: Attagene CIS-FACTORIAL HepG2 Assay for human Octamer-Binding Transcription Factor (Oct) (AID 2282993)
# Conditions: HepG2 Attagene cis-factorial Oct reporter, mRNA; actives raise or lower the signal
# Procedure: ATG_CIS is a cell-based, multiplexed-readout assay that uses HepG2, a human liver cell line, with measurements taken at 24 hours after chemical dosing in a 24-well plate.ATG_Oct_MLP_CIS is one of 52 assay component(s) measured or calculated from the ATG_CIS assay. It is designed to make measurements of mRNA induction, a form of inducible reporter, as detected with fluorescence intensity signals by Reverse transcription polymerase chain reaction (RT-PCR) and Capillary electrophoresis technology.Data from the assay component ATG_Oct_MLP_CIS was analyzed into 1 assay endpoint. This assay endpoint, ATG_Oct_MLP_CIS, was analyzed with bidirectional fitting relative to DMSO as the negative control and baseline of activity. Using a type of inducible reporter, measures of mRNA for gain or loss-of-signal activity can be used to understand the reporter gene at the transcription factor-level as they relate to the gene POU2F1. Furthermore, this assay endpoint can be referred to as a primary readout, because this assay has produced multiple assay endpoints where this one serves a reporter gene function. To generalize the intended target to other relatable targets, this assay endpoint is annotated to the dna binding intended target family, where the subfamily is POU domain protein.
# Human liver HepG2 cells are transiently transfected with multiple reporter transcription units (MRTUs) in 6-well plates using FuGene 6 reagent (Roche; 3 ml FuGene/1 mg DNA). The MRTU constructs are regulated by a cis-regulating element (promoter). […] A major difference between the CIS and TRANS system is that in CIS activities of endogenous TFs are measured, whereas the TRANS assay evaluates changes in activities of exogenous, chimeric NR-Gal4 proteins. […] At the end of 24 hour incubation, total RNA was isolated using TriZol reagent (Invitrogen). The isolated RNA is then reverse-transcribed using oligo(dT) primer and Mo-MLV reverse transcriptase (Invitrogen) with DNAse I (Ambion) treatment for 30 min. The one-tenth of the produced cDNA was amplified by PCR using Taq DNA polymerase (Invitrogen) and two reporter sequence-specific primers. The PCR products were fluorescently labeled by primer extension with 6-arboxyfluorescein (6-FAM) 5'-labeled reporter sequence-specific primer (2 min at 95 C, 20 s at 68 C and 10 min at 72 C) and these products were digested with 5U of HpaI (New England Biolabs) for 2h at 37 C. The fragments were purified using Qiaquick PCR columns (Qiagen), analyzed on an ABI 3130xL genetic analyzer (Applied Biosystems) with peak positions identified by using a set of X-rhodamine (ROX)-labeled MapMarker1000 molecular weight standards (BioVentures). The raw capillary electrophoresis data was processed using Attagraph software (Attagene).
SMILES,AC50,outcome
CO/C=C(/C(=O)OC)c1ccccc1COc1cccc(C(F)(F)F)n1,11.5 µM (active),
OCC(O)CO,,inactive
ClC(Cl)=C(c1ccc(Cl)cc1)c1ccc(Cl)cc1,145 µM (active) and 152 µM (active) and 154 µM (active),inactive
Oc1c(Cl)c(Cl)c(Cl)c(Cl)c1Cl,31.1 µM (active) and 11.4 µM (active) and 73.1 µM (active),
Clc1ccc(C(c2ccccc2Cl)C(Cl)(Cl)Cl)cc1 (stereo not given),70.5 µM (active) and 104 µM (active) and 42.3 µM (active),inactive
O=C(N[C@H]1CN2CCC1CC2)c1cc2ccoc2cn1,,inactive
Oc1ccc(Cl)cc1Cl,,inactive
Clc1ccc(C(Cl)(Cl)Cl)cc1,,inactive
ClC1=C(Cl)[C@]2(Cl)[C@@H]3[C@@H]4C[C@@H]([C@H]5O[C@@H]45)[C@@H]3[C@@]1(Cl)C2(Cl)Cl,,inactive
Clc1ccc(Cl)cc1,,inactive
C=CC(N)=O,172 µM (active),
C1CC2OC2CC1C1CO1 (stereo not given),,inactive
Cc1cc(-c2ccc(N)c(C)c2)ccc1N,,inactive
CN(C)CCO,,inactive
Cc1cc2c3c(c1)C(c1ccccc1)=N[C@@H](NC(=O)c1ccncc1)C(=O)N3CC2,74 µM (active),
Cc1ccccc1CO[C@@H]1C[C@@]2(C(C)C)CC[C@]1(C)O2,,inactive

SMILES,AC50,outcome
O=C(O)C(F)(F)C(F)(F)C(F)(F)C(F)(F)C(F)(F)C(F)(F)C(F)(F)C(F)(F)C(F)(F)F,45.5 µM (active) and 50 µM (active),inactive
CCC(C)c1cc([N+](=O)[O-])cc([N+](=O)[O-])c1O (stereo not given),16.4 µM (active),
NS(=O)(=O)C(F)(F)C(F)(F)C(F)(F)C(F)(F)C(F)(F)C(F)(F)C(F)(F)C(F)(F)F,50 µM (active),inactive
CCCN(CCC)N=O,,inactive
CCC(=O)O[C@H]1CC[C@H]2[C@@H]3CCC4=CC(=O)CC[C@]4(C)[C@H]3CC[C@]12C,186 µM (active) and 73.4 µM (active) and 100 µM (active),inactive
O=C(O)C(F)(F)C(F)(F)C(F)(F)C(F)(F)C(F)(F)C(F)(F)C(F)(F)C(F)(F)F,50 µM (active),inactive
CCOCCOC(C)=O,,inactive
COc1ccc(O)c(C(C)(C)C)c1,143 µM (active),
CC(C)(O)C(=O)Nc1ccc([N+](=O)[O-])c(C(F)(F)F)c1,38.9 µM (active),inactive
CCC(C)(c1ccc(O)cc1)c1ccc(O)cc1,53 µM (active) and 45.7 µM (active) and 9.52 µM (active),inactive
CCCCCCCCCc1ccc(O)cc1,,inactive
CC#Cc1cc(C)nc(Nc2ccccc2)n1,,inactive
Cc1ccccc1O,,inactive
C=CC(=O)NCNC(=O)C=C,,inactive
ClC1=C(Cl)[C@]2(Cl)[C@@H]3[C@H]4C[C@H]([C@@H]5O[C@H]45)[C@@H]3[C@@]1(Cl)C2(Cl)Cl,,inactive
N#Cc1ccc(N(CC(N)=O)CC(F)(F)F)cc1C(F)(F)F,,inactive
